Laboratory results published in PMC7826789 (International Journal of Molecular Sciences, 2021).

test system: LRRK2; conditions: Compound Concentration (nM):1000
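Also: KINOMEscan scanMAX binding as percent activity remaining versus control; lower means stronger binding.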

| Compound | Percent Control |
| --- | --- |
| Cl.O=S1CCN(Cc2ccc(-c3ccc4ncnc(Nc5ccc(OCc6ccccc6)c(F)c5)c4c3)o2)CC1 [GW576924A] | 98% |
| COc1ccc2[nH]c3c4[nH]c5ccc(OC)cc5c4c4c(c3c2c1)C(=O)NC4=O [GW296115X] | 2.8% |
| COc1cc2ncnc(Nc3ccc4c(cnn4Cc4ccccc4)c3)c2cc1OC.Cl [GW282449A] | 100% |
| COc1cc(C=NNc2ncnc3c2cnn3-c2ccccc2)ccc1O [GW513184X] | 100% |
| COc1ccccc1-c1cc(/C=C2\C(=O)Nc3ncc(Br)cc32)cc(Br)c1O [GW442130X] | 100% |
| CN1CCN(C(=O)c2ccc(NC(=O)Nc3ccc(N(C)c4ccnc(Nc5ccc(CS(C)(=O)=O)cc5)n4)cc3)cc2)CC1.Cl [GW830263A] | 74% |
| O=C1Nc2ccc(C(=O)c3ccco3)cc2C1=Cc1cc(Cl)c(O)c(Cl)c1 [GW406108X] | 13% |
| COc1cc(/C=N/Nc2ncnc3[nH]ncc23)ccc1O [GW578748X] | 54% |
| Cc1cc(O)cc(C)c1/C=C/c1cncc(C(N)=O)c1 [GW435821X] | 81% |
| CCS(=O)(=O)c1ccc(OC)c(Nc2ncc(-c3cccc(F)c3)o2)c1 [GW621970X] | 90% |
| Cl.O=C(Nc1ccc(Oc2ccc3[nH]c(NC(=O)c4ccco4)nc3c2)cc1)Nc1cc(C(F)(F)F)ccc1F [GW683134A] | 28% |
| Nc1ncnc2occ(-c3ccc(NC(=O)Nc4cc(C(F)(F)F)ccc4F)cc3)c12 [GW770249X] | 77% |
| O=C(Nc1n[nH]c2nc(-c3ccc(O)cc3)c(Br)cc12)C1CC1 [SB-725317] | 89% |
| CC1=C(C(=O)Nc2ccc3[nH]ncc3c2)C(c2ccc(Cl)c(Cl)c2)CC(=O)N1 (stereo not shown) [GSK299115A] | 96% |
| NS(=O)(=O)c1ccc(N/N=C2\C(=O)Nc3ccc(Cl)cc32)cc1 [GW280670X] | 72% |
| CC1=C(C(=O)Nc2ccc3[nH]ncc3c2)C(c2ccc3ccccc3c2)CC(=O)N1 (stereo not shown) [GSK270822A] | 100% |
| COc1cccc(-c2c[nH]c3c(N/N=C/c4ccncc4)ncnc23)c1 [GW814408X] | 100% |
| NS(=O)(=O)c1ccc(N/N=C2\C(=O)Nc3ccc(C(=O)NCCc4c[nH]cn4)cc32)cc1 [GW300660X] | 78% |
| CN(C)CCNC(=O)Nc1ccc(N(C)c2ccnc(Nc3ccc(CS(C)(=O)=O)cc3)n2)cc1.Cl [GW830900A] | 83% |
| COc1ccc2cc(-c3c(-c4ccncc4)nc(-c4ccc(S(C)(=O)=O)cc4C)n3C)ccc2c1 [SB-633825] | 96% |

| Compound | Percent Control |
| --- | --- |
| NS(=O)(=O)c1ccc(N/N=C2\C(=O)Nc3ccc(-c4cnco4)cc32)cc1 [GW276655] | 44% |
| CN(C)c1cc2c(Nc3ccc4c(cnn4Cc4ccccc4)c3)ncnc2cn1 [GW282974X] | 97% |
| COc1ccc2c(-c3ccnc(Nc4cccc(OC(F)(F)F)c4)n3)cnn2n1 [GW810372X] | 72% |
| Cl.O=C(O[C@H]1CN[C@H](C#Cc2cc3ncnc(Nc4ccc5c(cnn5Cc5ccccc5)c4)c3s2)C1)N1CCOCC1 [GSK200398A] | 97% |
| CCS(=O)(=O)c1ccc(OC)c(Nc2ncc(-c3cccc(OC)c3)o2)c1 [GW580509X] | 100% |
| CCc1ccc(Oc2nccc(-c3c(-c4ccc(F)cc4)ncn3C3CCNCC3)n2)cc1 [SB-242719] | 100% |
| NS(=O)(=O)c1ccc(N/N=C2\C(=O)Nc3ccc(C(=O)NCc4ccncc4)cc32)cc1 [GW300657X] | 69% |
| COc1ccc(COc2ccc(Cc3cnc(N)nc3N)cc2OC)cc1 [GW632580X] | 83% |
| NS(=O)(=O)c1ccc(Nc2ncc(-c3ccccc3)o2)cc1 [GW572399X] | 76% |
| COC(=O)Nc1nc2ccc(Oc3ccc(NC(=O)Nc4cc(C(F)(F)F)ccc4F)cc3)cc2s1.Cl [GW693917A] | 39% |
| COc1cc(C)c(N(C)C(=O)CN(C)C)cc1Nc1nc(Nc2cccc(F)c2C(N)=O)c2cc[nH]c2n1 [GSK2219385] | 11% |
| COc1cc(N2CCN(C(C)C)CC2)ccc1Nc1nc(Nc2ccc(F)cc2C(=O)NC[C@@H](O)CO)c2cc[nH]c2n1 [GSK1392956A] | 12% |
| CC(C)COC(=O)c1ccc2c(c1)/C(=C/Nc1ccc(S(N)(=O)=O)cc1)C(=O)N2 [GW416981X] | 56% |
| Cl.c1ccc(Cc2nc3ccc(Nc4ncnc5ccccc45)cc3[nH]2)cc1 [GR269666A] | 100% |
| CCn1c(-c2nonc2N)nc2c(C#CC(C)(C)O)nc(OCCNC)cc21.Cl [GSK949675] | 100% |
| COc1cc2ncn(-c3cc(O[C@H](C)c4ccccc4Cl)c(C(N)=O)s3)c2cc1OC [GSK237701A] | 70% |
| COc1cccc(-n2ncc3c(N/N=C/c4ccncc4)ncnc32)c1 [GW784752X] | 91% |
| C[C@@H](Oc1cc(-n2cnc3ccc(OC4CCN(C)CC4)cc32)sc1C(N)=O)c1ccccc1Cl [GSK579289A] | 77% |
| Cl.O=C(Nc1ccc(Oc2ccc3[nH]c(NC(=O)c4ccccc4)nc3c2)cc1)Nc1cc(C(F)(F)F)ccc1F [GW709042A] | 39% |
| C/C(Nc1ccc(S(N)(=O)=O)cc1)=C1/C(=O)Nc2ccccc21 [GW335962X] | 55% |
